# From the supplement of paper PMC9794691
# How the values were obtained:
# Assay in all cases: area under confluence curve of osimertinib + compound combination regimen (DTP regrowth); compare to osimertinib-only DTP control AUC of the same experiment (AUC (confluence x time, arbitrary))
# [1] = test system: PC9
# Method in brief: (§1)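 The area under the IncuCyte confluence–time curve, calculated in Prism and taken as the median of triplicates where available, is the value reported. It was measured in EGFR-mutant NSCLC lines that received the EGFR inhibitor either alone, followed by a test compound, or together with a fixed-dose test compound until the persister stage (10–21 days) and then drug-free medium. Medium was refreshed every 3–4 days until the inhibitor-only wells were confluent again.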
# [2] = test system: H1975; conditions: test compound dose 300 nM
# Method in brief: as §1
# [3] = test system: HCC2279; conditions: test compound dose 300 nM
# Method in brief: as §1
# [4] = test system: HCC2935; conditions: test compound dose 300 nM
# Method in brief: as §1
# [5] = test system: HCC4006; conditions: test compound dose 300 nM
# Method in brief: as §1
# [6] = test system: HCC827; conditions: test compound dose 300 nM
# Method in brief: as §1
# [7] = test system: II-18; conditions: test compound dose 300 nM
# Method in brief: as §1
smiles,measurement,setting,value
CS(=O)(=O)CCNCc1ccc(-c2ccc3ncnc(Nc4ccc(OCc5cccc(F)c5)c(Cl)c4)c3c2)o1 [Lapatinib] + C=CC(=O)Nc1cc(Nc2nccc(-c3cn(C)c4ccccc34)n2)c(OC)cc1N(C)CCN(C)C [osimertinib],area under confluence curve,"[1]; test compound dose 1000 nM, dosing schedule: sequential, osimertinib-only DTP control AUC in same experiment: 16279, DMSO control AUC in same experiment: 29345",21600
same,area under confluence curve,"[1]; test compound dose 1000 nM, dosing schedule: upfront, osimertinib-only DTP control AUC in same experiment: 19769, DMSO control AUC in same experiment: 29345",18300
Nc1nc(Nc2ccc3c(c2)CCC(N2CCCC2)CC3)nn1-c1cc2c(nn1)-c1ccccc1CCC2 (stereo not drawn) + C=CC(=O)Nc1cc(Nc2nccc(-c3cn(C)c4ccccc34)n2)c(OC)cc1N(C)CCN(C)C [osimertinib],area under confluence curve,"[1]; test compound dose 300 nM, dosing schedule: sequential, osimertinib-only DTP control AUC in same experiment: 11273, DMSO control AUC in same experiment: 20197",6530
same,area under confluence curve,"[1]; test compound dose 300 nM, dosing schedule: sequential, osimertinib-only DTP control AUC in same experiment: 29087, DMSO control AUC in same experiment: 30008",12100
same,area under confluence curve,"[1]; test compound dose 300 nM, dosing schedule: upfront, osimertinib-only DTP control AUC in same experiment: 13449, DMSO control AUC in same experiment: 20197",7530
same,area under confluence curve,"[1]; test compound dose 300 nM, dosing schedule: upfront, osimertinib-only DTP control AUC in same experiment: 34430, DMSO control AUC in same experiment: 30008",11700
O=C(CCCCCCC(=O)Nc1ccccc1)NO [Vorinostat] + C=CC(=O)Nc1cc(Nc2nccc(-c3cn(C)c4ccccc34)n2)c(OC)cc1N(C)CCN(C)C [osimertinib],area under confluence curve,"[1]; test compound dose 1000 nM, dosing schedule: sequential, osimertinib-only DTP control AUC in same experiment: 12065, DMSO control AUC in same experiment: 48219",7830
same,area under confluence curve,"[1]; test compound dose 1000 nM, dosing schedule: sequential, osimertinib-only DTP control AUC in same experiment: 14002, DMSO control AUC in same experiment: 31239",6670
same,area under confluence curve,"[1]; test compound dose 1000 nM, dosing schedule: upfront, osimertinib-only DTP control AUC in same experiment: 22175, DMSO control AUC in same experiment: 31239",7410
same,area under confluence curve,"[1]; test compound dose 1000 nM, dosing schedule: upfront, osimertinib-only DTP control AUC in same experiment: 22645, DMSO control AUC in same experiment: 48219",10400
O=C(N[C@@H](C1CC1)C(F)(F)F)c1cc(-c2cnn3cc(-c4ccc(F)cc4)cnc23)cs1 + C=CC(=O)Nc1cc(Nc2nccc(-c3cn(C)c4ccccc34)n2)c(OC)cc1N(C)CCN(C)C [osimertinib],area under confluence curve,"[1]; test compound dose 1000 nM, dosing schedule: sequential, osimertinib-only DTP control AUC in same experiment: 10206, DMSO control AUC in same experiment: 18733",9160
same,area under confluence curve,"[1]; test compound dose 1000 nM, dosing schedule: upfront, osimertinib-only DTP control AUC in same experiment: 17072, DMSO control AUC in same experiment: 18733",16800
CN(C)CCCOc1ccc(-c2ccc3ncc4c(c3c2)n(C2CCOCC2)c(=O)n4C)cn1 + C=CC(=O)Nc1cc(Nc2nccc(-c3cn(C)c4ccccc34)n2)c(OC)cc1N(C)CCN(C)C [osimertinib],area under confluence curve,"[2]; dosing schedule: sequential, osimertinib-only DTP control AUC in same experiment: 19301, DMSO control AUC in same experiment: 26223",3330
same,area under confluence curve,"[2]; dosing schedule: upfront, osimertinib-only DTP control AUC in same experiment: 23997, DMSO control AUC in same experiment: 26223",18100
same,area under confluence curve,"[3]; dosing schedule: sequential, osimertinib-only DTP control AUC in same experiment: 26096, DMSO control AUC in same experiment: 14404",24700
same,area under confluence curve,"[3]; dosing schedule: upfront, osimertinib-only DTP control AUC in same experiment: 33120, DMSO control AUC in same experiment: 14404",33900
same,area under confluence curve,"[4]; dosing schedule: sequential, osimertinib-only DTP control AUC in same experiment: 22314, DMSO control AUC in same experiment: 19215",22300
same,area under confluence curve,"[4]; dosing schedule: upfront, osimertinib-only DTP control AUC in same experiment: 29846, DMSO control AUC in same experiment: 19215",30600
same,area under confluence curve,"[5]; dosing schedule: sequential, osimertinib-only DTP control AUC in same experiment: 12791, DMSO control AUC in same experiment: 18415",12000
same,area under confluence curve,"[5]; dosing schedule: upfront, osimertinib-only DTP control AUC in same experiment: 17269, DMSO control AUC in same experiment: 18415",16000
same,area under confluence curve,"[6]; dosing schedule: sequential, osimertinib-only DTP control AUC in same experiment: 15330, DMSO control AUC in same experiment: 21320",12300
same,area under confluence curve,"[6]; dosing schedule: upfront, osimertinib-only DTP control AUC in same experiment: 20798, DMSO control AUC in same experiment: 21320",17400
same,area under confluence curve,"[7]; dosing schedule: sequential, osimertinib-only DTP control AUC in same experiment: 8624, DMSO control AUC in same experiment: 11834",9720
same,area under confluence curve,"[7]; dosing schedule: upfront, osimertinib-only DTP control AUC in same experiment: 10856, DMSO control AUC in same experiment: 11834",10600
Cc1nc(-c2nc(-c3ccc(OC(F)(F)F)cc3)no2)nn1Cc1cccc(N2CCC(S(C)(=O)=O)CC2)c1 + C=CC(=O)Nc1cc(Nc2nccc(-c3cn(C)c4ccccc34)n2)c(OC)cc1N(C)CCN(C)C [osimertinib],area under confluence curve,"[1]; test compound dose 10 nM, dosing schedule: sequential, osimertinib-only DTP control AUC in same experiment: 11178, DMSO control AUC in same experiment: 18385",9950
same,area under confluence curve,"[1]; test compound dose 10 nM, dosing schedule: sequential, osimertinib-only DTP control AUC in same experiment: 12231, DMSO control AUC in same experiment: 19076",3870
same,area under confluence curve,"[1]; test compound dose 10 nM, dosing schedule: upfront, osimertinib-only DTP control AUC in same experiment: 16535, DMSO control AUC in same experiment: 19076",12500
same,area under confluence curve,"[1]; test compound dose 10 nM, dosing schedule: upfront, osimertinib-only DTP control AUC in same experiment: 16887, DMSO control AUC in same experiment: 18385",15300
Cc1nc(Nc2n[nH]c3c2CN(C(=O)N[C@H](CN(C)C)c2ccccc2)C3(C)C)c2sccc2n1 + C=CC(=O)Nc1cc(Nc2nccc(-c3cn(C)c4ccccc34)n2)c(OC)cc1N(C)CCN(C)C [osimertinib],area under confluence curve,"[1]; test compound dose 100 nM, dosing schedule: sequential, osimertinib-only DTP control AUC in same experiment: 14258, DMSO control AUC in same experiment: 20347",3500
same,area under confluence curve,"[1]; test compound dose 100 nM, dosing schedule: upfront, osimertinib-only DTP control AUC in same experiment: 21499, DMSO control AUC in same experiment: 20347",12300
Cn1cnc2c(F)c(Nc3ccc(Br)cc3Cl)c(C(=O)NOCCO)cc21 [Selumetinib] + C=CC(=O)Nc1cc(Nc2nccc(-c3cn(C)c4ccccc34)n2)c(OC)cc1N(C)CCN(C)C [osimertinib],area under confluence curve,"[2]; dosing schedule: sequential, osimertinib-only DTP control AUC in same experiment: 12533, DMSO control AUC in same experiment: 14522",2580
same,area under confluence curve,"[2]; dosing schedule: upfront, osimertinib-only DTP control AUC in same experiment: 18969, DMSO control AUC in same experiment: 14522",10100
same,area under confluence curve,"[3]; dosing schedule: sequential, osimertinib-only DTP control AUC in same experiment: 15997, DMSO control AUC in same experiment: 40085",8900
same,area under confluence curve,"[3]; dosing schedule: upfront, osimertinib-only DTP control AUC in same experiment: 28057, DMSO control AUC in same experiment: 40085",9080
same,area under confluence curve,"[4]; dosing schedule: sequential, osimertinib-only DTP control AUC in same experiment: 7139, DMSO control AUC in same experiment: 15413",12800
same,area under confluence curve,"[4]; dosing schedule: upfront, osimertinib-only DTP control AUC in same experiment: 19044, DMSO control AUC in same experiment: 15413",9550
same,area under confluence curve,"[5]; dosing schedule: sequential, osimertinib-only DTP control AUC in same experiment: 14882, DMSO control AUC in same experiment: 10921",9590
same,area under confluence curve,"[5]; dosing schedule: upfront, osimertinib-only DTP control AUC in same experiment: 18913, DMSO control AUC in same experiment: 10921",11700
same,area under confluence curve,"[6]; dosing schedule: sequential, osimertinib-only DTP control AUC in same experiment: 18675, DMSO control AUC in same experiment: 48895",11400
same,area under confluence curve,"[6]; dosing schedule: upfront, osimertinib-only DTP control AUC in same experiment: 25542, DMSO control AUC in same experiment: 48895",11100
same,area under confluence curve,"[7]; dosing schedule: sequential, osimertinib-only DTP control AUC in same experiment: 21014, DMSO control AUC in same experiment: 18482",16200
same,area under confluence curve,"[7]; dosing schedule: upfront, osimertinib-only DTP control AUC in same experiment: 27084, DMSO control AUC in same experiment: 18482",14400
same,area under confluence curve,"[1]; test compound dose 300 nM, dosing schedule: sequential, osimertinib-only DTP control AUC in same experiment: 14554, DMSO control AUC in same experiment: 49189",10400
same,area under confluence curve,"[1]; test compound dose 300 nM, dosing schedule: upfront, osimertinib-only DTP control AUC in same experiment: 24473, DMSO control AUC in same experiment: 49189",11200
Cc1cc2ncnn2cc1Nc1ncc2c(n1)n(C1CCOCC1)c(=O)n2C + C=CC(=O)Nc1cc(Nc2nccc(-c3cn(C)c4ccccc34)n2)c(OC)cc1N(C)CCN(C)C [osimertinib],area under confluence curve,"[1]; test compound dose 1000 nM, dosing schedule: sequential, osimertinib-only DTP control AUC in same experiment: 15044, DMSO control AUC in same experiment: 30604",10500
same,area under confluence curve,"[1]; test compound dose 1000 nM, dosing schedule: upfront, osimertinib-only DTP control AUC in same experiment: 20672, DMSO control AUC in same experiment: 30604",12700
CCc1cc2c(cc1N1CCC(N3CCOCC3)CC1)C(C)(C)c1[nH]c3cc(C#N)ccc3c1C2=O [Alectinib] + C=CC(=O)Nc1cc(Nc2nccc(-c3cn(C)c4ccccc34)n2)c(OC)cc1N(C)CCN(C)C [osimertinib],area under confluence curve,"[1]; test compound dose 1000 nM, dosing schedule: sequential, osimertinib-only DTP control AUC in same experiment: 15001, DMSO control AUC in same experiment: 22064",12500
same,area under confluence curve,"[1]; test compound dose 1000 nM, dosing schedule: upfront, osimertinib-only DTP control AUC in same experiment: 24924, DMSO control AUC in same experiment: 22064",10800
